Assay outcomes: PubChem, The Scripps Research Institute Molecular Screening Center
HTR5A ag ctr – counter-screen for OPRM1-OPRD1 agonists: human HTR5A agonism; HTR5A agonist assay, luminescence, cell-based; activation, % at 9.3 µM; hit rate 0.61% among 340,000; in the data active = activation mostly above about 9.5%, no sharp cut-off; inactive = mostly below about 7.6%;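 also: 0% = cells with vehicle only and 100% = reference agonist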
Target sequence (P47898 whole entry, looked up): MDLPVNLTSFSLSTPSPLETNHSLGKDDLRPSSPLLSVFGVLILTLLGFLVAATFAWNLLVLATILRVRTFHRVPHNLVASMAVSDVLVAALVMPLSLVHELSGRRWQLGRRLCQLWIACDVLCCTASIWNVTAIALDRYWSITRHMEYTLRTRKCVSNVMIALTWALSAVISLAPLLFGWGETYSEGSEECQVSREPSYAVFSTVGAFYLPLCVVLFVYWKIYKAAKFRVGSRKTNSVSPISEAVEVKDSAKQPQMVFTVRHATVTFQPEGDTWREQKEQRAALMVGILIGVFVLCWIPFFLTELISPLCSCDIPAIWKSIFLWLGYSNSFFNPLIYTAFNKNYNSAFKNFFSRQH
OPRM1-OPRD1 ag – OPRM1-OPRD1 heterodimerization agonism; P35372+P41143; cells, luminescence; activation, % at 9.3 µM; hit rate 0.3% among 340,000; AID 504326; in the data active = activation above about 18%;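 also: 0% = vehicle-treated cells and 100% = reference agonist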
OPRM1-OPRD1 inv – inverse agonist of human OPRM1-OPRD1 heterodimerization; P35372+P41143; cell-based MOR-DOR heterodimer luminescence, inverse agonism; inhibition, % at 9.3 µM; hit rate 0.21% among 340,000; AID 504357; in the data active = inhibition above about 22%, passing the limit was not always enough;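 also: 0% = cells with DMSO and 100% = wells without cells with DMSO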
HGIII-sPLA2 inh – Inhibits HGIII-sPLA2 liposome hydrolysis, primary screen | QFRET BODIPY PC-A2 liposome hydrolysis, fluorescence | Q9NZ20 | inhibition, % at 12.2 µM | hit rate 0.56% among 370,000;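 active = inhibition above mean plus 3 SD of compounds lying within the high and low control bounds, cut at about 19% in these data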;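 also: 0% = median of test compound wells and 100% = no enzyme DMSO wells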
HTR5A inv ag – counter-screen for OPRM1-OPRD1 inverse agonists: human HTR5A inverse agonism | HTR5A cell line, luminescence | inhibition, % at 9.3 µM | hit rate 0.083% among 340,000 | AID 504634; in the data active = inhibition mostly above about 23%, no sharp cut-off; inactive = mostly below about 18%;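 also: 0% = cells with DMSO and 100% = no-cell wells with DMSO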
m5-HT2A agonist – activates the mouse 5-HT2A serotonin receptor; P35363; CHO-K1 mHTR2A beta-arrestin complementation, luminescence; percent of 30 µM serotonin response; activation, % at 7.6 µM; hit rate 0.66% among 360,000; AID 624169;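 active = activation above a run cutoff, the mean activation of all tested compounds plus 3 SD, cut at about 14% in these data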;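 also: 0% = plate median of compound wells and 100% = 30 µM serotonin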
OPRM1-D1 inv cf – OPRM1-OPRD1 heterodimer inverse agonism, confirmation; shares compounds with OPRM1-OPRD1 inv; cells expressing OPRM1/OPRD1 heterodimer, luminescence; inhibition, % at 9.3 µM; hit rate 20% among 580; in the data active = inhibition above about 32%;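 also: 0% = cells with DMSO and 100% = wells lacking cells with DMSO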
HTR5A inv count – HTR5A inverse agonism, opioid heterodimer counter-screen; shares compounds with OPRM1-OPRD1 inv; 580 tested, under 10 active; inhibition, % at 9.3 µM; HTR5A-expressing cells, luminescence; call rule not given here;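 also: 0% = cells with DMSO and 100% = no-cell wells with DMSO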
The depositor's hits bear a star; i = inactive; . = no result shown. Sampled rows, rich in hits. Any-hit rate of the full collection: about 2.2%.

SMILES	HTR5A ag ctr	OPRM1-OPRD1 ag	OPRM1-OPRD1 inv	HGIII-sPLA2 inh	HTR5A inv ag	m5-HT2A agonist	OPRM1-D1 inv cf	HTR5A inv count
COc1ccc(CNC(=S)Nc2ccc3nc(N4CCN(C)CC4)cc(C)c3c2)cc1	5.4	-1.2	6.7	-9.2	-15.6	-8.0	.	.
C[C@H]1[C@@H](OC(=O)Nc2cccc(Cl)c2)CC[C@@]23CCCN2C(=O)CCC[C@@H]13	.	.	.	-6.3	.	.	.	.
O=C(CN1C(=O)C2C3CCC(C3)C2C1=O)OCC(=O)c1cccc([N+](=O)[O-])c1 (stereo unspecified)	-14.0	-13.1	85.4*	-3.6	34.8*	3.6	-178.9	-26.7
O=C1Nc2ccc(F)cc2C12Nc1ccccc1-c1nnc(SCc3ccccc3F)nc1O2 (stereo unspecified)	-3.9	-11.1	69.0*	2.0	10.3	0.7	72.3*	10.4
Cc1ccccc1C(=O)n1ccc2ccc(-c3ccc4ccn(Cc5ccc(C#N)cc5)c4c3)cc21	.	.	.	14.9	.	.	.	.
C/C(=N\NC(N)=S)c1ccccc1	2.5	-2.1	11.8	3.9	-7.2	4.8	.	.
COC(=O)[C@]12C[C@H](CC(=O)N3CCC(c4ccccc4)CC3)C(=O)N(CCc3ccc(OC)c(OC)c3)C1=C[C@H](C(C)C)O[C@@H]2C1CC1	.	.	.	-4.2	.	.	.	.
O=C(C1=C(Nc2ccccc2)c2ccccc2S(=O)(=O)N1)c1ccccc1	-3.5	-5.7	31.5*	6.9	7.2	-0.6	18.9	13.9
CN(C)S(=O)(=O)c1ccc2nc(COCc3nc4ccc(S(=O)(=O)N(C)C)cc4[nH]3)[nH]c2c1	.	.	.	-9.9	.	.	.	.
COC(=O)c1cc2c(c3c4cc(OC)ccc4n(S(=O)(=O)c4cccc(C)c4)c13)C(=O)N(Cc1ccc(C(F)(F)F)cc1)C2	.	.	.	-0.7	.	.	.	.
C[C@H]1[C@H](NC(=O)c2cccc(C(F)(F)F)c2)CC[C@@]23CCCN2C(=O)CCC[C@@H]13	.	.	.	-1.3	.	.	.	.
COc1ccc(NC(=O)c2sc3nc(C)cc(C)c3c2N)cc1	3.8	-1.6	7.4	4.1	-14.1	-1.9	.	.
O=C(CCN1C(=O)C2C3CCC(C3)C2C1=O)OCC(=O)c1cccc([N+](=O)[O-])c1 (stereo unspecified)	0.2	-11.7	61.8*	1.4	14.1	-2.9	-8.2	6.8
O=C1N(Cc2ccccc2)CC2(Br)COCOC12O (stereo unspecified)	-4.9	-8.7	44.9*	-47.9	19.0	0.1	-20.8	-1.3
c1ccc(C2OC3c4cccc5cccc(c45)C3N2c2ccccc2)cc1 (stereo unspecified)	-3.5	-7.6	38.0*	-27.6	9.2	-3.8	-40.6	-2.3
Clc1cccc(Cl)c1Cn1nnc(N2CCCC2)n1	-4.8	-2.6	13.5	2.5	-4.3	2.2	.	.
CC(C)OP(=O)(O)C(C)NC(=O)OCc1ccccc1 (stereo unspecified)	.	.	.	2.1	.	.	.	.
Cc1ccc(-c2cc(C(=O)NN=Cc3cccc4ccccc34)[nH]n2)cc1C	.	.	.	-0.8	.	.	.	.
O=C(CCC(=O)OCC(=O)c1ccc(Cl)cc1Cl)Nc1cccc2cccnc12	-6.6	-9.7	54.8*	-0.1	13.4	5.1	-4.0	-13.6
CN(Cc1ccccc1)C(=O)OCc1cn(Cc2ccccc2)nn1	.	.	.	-1.7	.	.	.	.
Cc1cc(C)nc(NNS(=O)(=O)c2ccc(F)c(Cl)c2)n1	-4.9	-8.1	44.2*	7.2	12.2	1.2	62.3*	-5.2
O=C(CCN1CCN(c2ccccc2)CC1)Nc1ccc2c(c1)OCO2	0.4	-1.0	5.8	5.1	-8.5	12.6	.	.
O=C(CCN1C(=O)C2C3CC(C(Br)C3Br)C2C1=O)OCC(=O)c1cccc([N+](=O)[O-])c1 (stereo unspecified)	0.6	-2.5	20.6*	7.8	17.5	-0.7	38.2*	14.5
Cc1ccc(N/N=C/c2c(O)cc(C)oc2=O)cc1	-1.1	-9.2	45.7*	-4.3	2.4	-2.4	43.5*	-5.7
COc1ccc(NC(=O)CN(C)C(=O)/C=C/c2ccc(S(=O)(=O)N3CCCCCC3)cc2)cc1	2.5	-1.4	7.5	-2.7	-6.3	-3.2	.	.
SMILES	HTR5A ag ctr	OPRM1-OPRD1 ag	OPRM1-OPRD1 inv	HGIII-sPLA2 inh	HTR5A inv ag	m5-HT2A agonist	OPRM1-D1 inv cf	HTR5A inv count
CN(C)CC1CC/C(=C\c2ccc(O)cc2)C1=O (stereo unspecified)	-6.3	-9.4	41.3*	-15.2	24.0	-4.0	i	-26.0
CC(=O)/C=N/Nc1ccccc1	1.4	0.0	0.2	3.2	-1.0	1.5	.	.
O=C(OCC(=O)c1ccc(Cl)cc1Cl)c1ccccn1	1.3	-12.2	50.4*	-6.6	-3.7	-0.9	i	-70.8
CC(C)c1ccc(NC2(C#N)C(=O)Nc3ccccc32)cc1 (stereo unspecified)	-2.9	-10.4	58.9*	9.8	2.6	-1.1	-12.6	-18.7
CN(N=Cc1ccccc1O)C(=O)c1ccccc1N	.	.	.	4.5	.	.	.	.
Cn1cnc([N+](=O)[O-])c1Sc1ncccc1N	-11.5	-8.6	45.7*	1.2	29.3*	-5.7	-4.5	17.3
Cc1cc(NC(=O)CSCC(=O)OCC(=O)c2cccc(Br)c2)no1	-8.3	-6.5	26.8*	-2.6	20.4	-3.3	-34.5	6.6
Cc1cc(C(=O)NNc2ccc(F)cc2)no1	1.1	-7.2	35.5*	0.1	3.6	9.5	i	-10.7
N#C/C(=C1/C(=O)Nc2ccc(Br)cc21)c1ccccn1	-4.2	-10.5	49.1*	15.5	11.5	-1.3	i	3.9
Cn1cccc1C(C#N)c1cccc(F)c1C#N (stereo unspecified)	-2.7	-7.2	36.7*	-4.5	14.5	-1.8	9.4	6.0
CON(C)S(=O)(=O)NC(=O)C1=C(N2CCCC2)COC1=O	3.6	-3.6	20.1	6.0	32.9	-7.1	.	.
O=C(OCC(=O)c1ccc(Cl)cc1Cl)c1ccc2c(c1)C(=O)N(c1cccc3ncccc13)C2=O	-2.2	-8.3	43.1*	5.2	1.6	0.3	-61.3	-31.6
O=C(NCCc1c[nH]c2ccccc12)C(=O)NCC(c1ccco1)N1CCN(c2ccccc2)CC1 (stereo unspecified)	7.7	3.3	-18.2	-19.2	-10.5	6.6	.	.
COc1ccc(-n2cc(-c3ccccc3)c3c(=O)[nH]cnc32)cc1	6.4	-0.2	1.0	-0.1	-16.1	12.1	.	.
Cc1cc(C)nc(NNS(=O)(=O)c2ccc(Cl)cc2)n1	-3.5	-10.2	44.8*	6.3	13.3	-3.8	18.9	6.9
Cc1ccccc1NC1(C#N)C(=O)Nc2ccccc21 (stereo unspecified)	-7.2	-11.6	58.2*	0.2	4.2	1.5	-251.5	-5.7
COc1ccc(S(=O)(=O)NNc2nc(C)cc(C)n2)cc1Br	-0.4	-5.6	30.8*	8.2	1.0	3.9	-1.6	-8.1
